Data on 36 sequences can be found in PubChem BioAssay AID1159506 (National Center for Advancing Translational Sciences (NCATS), 2015).

Whole data set: some 59,000 sequences, median the read-out near -0.00055, cut for the lowest 2% near -2. Only a selection was taken, and the lowest values are over-represented in it overall.

This assay can be described thus: Identification of proteins required for the processing of the EWS-FLI1 nascent transcript.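 Note: robust z of luciferase light less the median z of siRNAs with the same seed.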 The following applies: TC32 Ewing sarcoma NR0B1-luc vs CMV-luc (EWS-FLI1 target promoter against control promoter), 48 h; screened at 20 nM (by protocol). A digest of the protocol: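 Readout: OneGlo luminescence, 48 h post-transfection, TC32-NR0B1-luc vs TC32-CMV-luc in parallel. siRNA 20 nM final, RNAiMax lipid, 600 cells/well; z-score-MAD transformed, then seed-adjusted.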
Sequence AACUCUUCACGUACUAGCC against PKD2 showed a seed-corrected z-score of 0.287. Take AUAAUACCAACUCAAAUGC against FRRS1L: the seed-corrected z-score was 1.1. Next, UUAGGGACGAUGUCCACGG against RSPH6A: -0.977; UCUGGGUACAAUCUGGUGU against CHCHD10: -2.26; AAGUUACCCACGUAGAUGC against SRSF1: -1.35. Consider AUCGGAUACCGUGAGAUCC against OXA1L, for which the seed-corrected z-score turned out to be 0.367.

Take UGUGCAACUGGUCUUGUGC against BBS4: the seed-corrected z-score worked out at 0.33. UAACUGUUUAGCGAUGUCC against TBC1D1 registered a seed-corrected z-score of -2.09. On to UUCGCAUUGCUUCUAACUC against UACA, for which the seed-corrected z-score stood at 0.538.

Sequence UUCCCUUUCACGUCCAUGU against WFIKKN2 came in with a seed-corrected z-score of -0.0396.

Regarding UAGAAUAAAAUACCGAAUG against SNRPD1, the seed-corrected z-score came out at -1.88. Sequence UAGGUAACCAUAGUACUCA against ISY1 had a seed-corrected z-score of -2.1. Regarding AAUGUAGUAAAUGCAAGUU against C3orf79, the seed-corrected z-score is -0.0591. UAUUAGGUCUUAUUUAUUC against NXNL2 came in with a seed-corrected z-score of 0.499. With AUAGAUCUUUAUAUAAGCC against ATL1 the figure was -0.744. With UUUGAUGCCGUCAUCAUCC against TMEM106C the figure was 0.22; with UACAUGUCAAAUGAGCUCC against KIR2DL5B, -2.25. UUUGCUAUCAGGGAACAUC against SPRR2B gave a seed-corrected z-score of -0.452. Next, UGCUCCAUCACAAAGGCGG against FN3K: 1.15; AUGGUAGCGGAAGAAAUUC against TMEM205: -2.26.

Sequence UCUUUCUUUAGUCUGAGUG against NMUR2 showed a seed-corrected z-score of 0.78. With AAGUCGAUCCAUAACAAUC against AK9 the figure was 0.17; with AUAUGUAUCAGAACUGGGA against SAE1, -0.67.

AUAAAUGGUGGUUUAAGGU against METTL2B displayed a seed-corrected z-score of -0.343.

UGUAGAGAUGCGGUGGUCC against BIRC5: the seed-corrected z-score is -2.18. As for AAGCAUAAAAGGUUCCUGU against IRF4, the seed-corrected z-score was 0.397. With UUUCCAACAUGAUCCACUG against TM2D2 the figure was 0.00525; with UCUUGCUCCAAACCUGCUC against KLHL34, -0.143.

Sequence UUUGGAAUCCUUUACUUGG against GLE1 came in with a seed-corrected z-score of 0.251.

Sequence UCACAGAUGCCUGUAAAUG against TSACC had a seed-corrected z-score of -0.571. With UGAGUGAAGUGCGAUAUCC against ELL the figure was 0.176. With UUAAGAGUGACUCAAUUUG against MGAT2 the figure was -0.219; with UUGGAGCAAAAUACAGUGG against NQO1, 0.331. Take UCAGUUUGGAAUGAGGAGG against LOC345051: the seed-corrected z-score was -0.469. With UUGAAGACCACGUACAUGG against SLC35D3 the figure was -0.373. On to UAAACUGCACUUUCCACGG against C12orf49, for which the seed-corrected z-score was -2.69.
